# Measurements reported in the supplement of paper PMC11417369.
# ± gives the standard deviation of the averaged measurements. Over roughly 25,000 sequences, “ln(normalized median fluorescence intensity)” has its median near 8.9; the highest 2% begin near 10. Shown is part of a subset that was picked to be rich in the highest values.
# Tested on: PfAP2-LT AP2 domain (GST-tagged)
# Assay: gcPBM binding intensity (ln(normalized median fluorescence intensity)); higher = stronger DNA binding
# How it was run: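 GST-fused DNA-binding domains of P. falciparum, expressed in E. coli, were applied at about 25 μg on average for 1 h to an Agilent 4 × 180k array of primer-extended double-stranded 36-bp intergenic genomic probes and negative controls. Binding intensity is the highest Masliner-normalised natural-log median intensity across replicate spots of either probe orientation, measured with Alexa488 anti-GST antibody and a 488 nm scan.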
row,Sequence,gcPBM binding intensity (ln)
1,TATAATAAATCAAATGCACACACACTAATAAAAAAA [CACACA_site7937],9.63 ± 0.35
2,ATATAACATAGACACACACACATATAAATATATTAT [CACACA_site7865],9.67 ± 0.14
3,TTTTATAGAGTGTATACATGCAATACCACATAAAAT [TGCATGCA_site476],8.79 ± 0.43
4,ATATATTACAATATATGTACTTAATTTGCTTAAATA [XGTACX_site7912],8.6 ± 0.52
5,CATATAAATAAATACACACACACACGCCTTATAATT [CACACA_site7830],10.19 ± 0.078
6,AAAAAAAAAAAAAACACACATACATACATACATATA [CACACA_site4121],9.13 ± 0.38
7,TATATATATATATACACACACACACCCATATATATA [CACACA_site2538],10.2 ± 0.3
8,GGTCATCATCGGTATTGTACAAAAATGTGAAAATTA [XGTACX_site639],8.73 ± 0.48
9,AAAAAAAAAAAAAAAAAAAAATATATATATATATAT [GTGCAC_negctrl_site426],9.67 ± 0.085
10,CAATCAACAAAACATACACACACATATATATATATA [CACACA_site8979],10 ± 0.33
11,ATAAGAAGAAGAAAAACACACATATGTAAATATATA [CACACA_site3138],9.09 ± 0.54
12,ATATATATATAATTATATAAAATATATCATATGTTA [XGTACX_negctrl_site47],8.53 ± 0.42
13,AAAAAAAAAAAAAATATATATATATATATATATATA [CACACA_negctrl_site540],10.1 ± 0.25
14,AATACATACAGACACACACACACATATATATATATA [CACACA_site3558],10.36 ± 0.014
15,TAGTATAATATGAACACACACACACGCACAAAAAAA [CACACA_site7035],9.94 ± 0.27
16,TATTGTTTTAAAGAGACATGCAATATATATTATTCC [TGCATGCA_site752],8.51 ± 0.42
17,AGTATACACAGACACACACACACATATATATATATA [CACACA_site8510],10.3 ± 0.42
18,TAGGAAAAGAAAAGCACACACATAAATAGATATATA [CACACA_site6382],9.43 ± 0.54
19,ACCATGAAAATATTATGTACATATGTATTATATATA [XGTACX_site408],8.87 ± 0.33
20,ATAAATAAAAACACAAAACAAAACAAAACAAAACAA [CACACA_negctrl_site1257],8.82 ± 0.4
21,TACACAAGCAGACACACACACATATATATATATATA [CACACA_site1270],10.42 ± 0.071
22,AAAAAGGATAAACACACACACACACCGATATATATA [CACACA_site8206],10.34 ± 0.099

row,Sequence,gcPBM binding intensity (ln)
1,AATATCAATGATGTTACATGCAAGAGAATCCACAAA [TGCATGCA_site678],8.96 ± 0.42
2,ATATAATAAAATGACACACGCATATATATATATATA [CACACA_site2789],9.955 ± 0.021
3,TGTTTGAATATAATCACACATTTATATAAAAAGTTA [CACACA_site5237],8.39 ± 0.32
4,AAATTCCACCAACACACACACATATAAATAAATAAA [CACACA_site1233],9.86 ± 0.42
5,ATCAAAAACATACCTACACACACAATATGTATATAT [CACACA_site9171],9.51 ± 0.28
6,AGAATAAAAAGGAACACACACACACGCATATAAATA [CACACA_site7659],10.1 ± 0.39
7,TTTTGGTGGGTTACAAGTACTCAAAATGGATTGTTA [XGTACX_site1951],8.56 ± 0.38
8,GGTATACACAAGTATACACACATATATATATATATA [CACACA_site9063],10.16 ± 0.099
9,TACACGCATGGACACACACACACACCCATATATATA [CACACA_site4522],10.3 ± 0.35
10,TATATATATATATACACACACACACCGATATATATA [CACACA_site8813],10 ± 0.11
11,TTTTATGTTTTAAAATGTACGTGTCAATGAATAAGT [XGTACX_site6239],8.52 ± 0.42
12,AATACAGACAGACACACACACAAAATAAAATACAAA [CACACA_site245],9.95 ± 0.38
13,AGCACGCACAGACACACACACATATTTATATTTATA [CACACA_site6291],9.72 ± 0.39
14,GATACCTATAGACACACACACATACCTATATACATA [CACACA_site7586],9.66 ± 0.47
15,CAAAAGCGATACGGCACACATTTCCTGTTTAAATGA [CACACA_site5519],8.99 ± 0.58
16,TAATTAACCTATGCATTCATATAGATACATAAATAT [CACACA_negctrl_site885],8.72 ± 0.51
17,AAAGAAAGAAAGAATACACACACACCGATATATATA [CACACA_site9246],9.77 ± 0.31
18,CACAGATATATACATACACACATATATACACATATA [CACACA_site6323],9.39 ± 0.32
19,TTTTTTATGATTAACACACACACAAAAAAAAAAAAA [CACACA_site4130],9.03 ± 0.32
20,TATAAATAAAGACACACACACATATAAATAAATATA [CACACA_site7155],9.68 ± 0.26
21,AATGGGTAAACATACACACACACATATATATATATA [CACACA_site1991],10.2 ± 0.11
22,AAAAGGAAAAATATCACACATATATATATATATATA [CACACA_site5586],9.76 ± 0.45
